# Reference: the supplement of paper PMC13392028
# Over roughly 4,100 sequences, “RBNS R-value (6-mer enrichment in protein-bound RNA vs input library)” has its median near 0.96; the highest 2% begin near 2.4. What follows is part of a selection rich in the highest values, with near analogues and random picks from the rest.
# Test system: PyIESI-1 RRM domain (Plasmodium yoelii PY17X_0911200 aa 795-956, GST fusion)
# Assay: RBNS R-value (6-mer enrichment in protein-bound RNA vs input library) (ratio); higher = stronger binding preference; the methods of the paper give 50 / 100 / 500 nM protein instead
# Experimental: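 RNA Bind-n-Seq: recombinant GST-tagged IESI-1 RRM domain was incubated at room temperature with a random 40-nt in vitro transcribed RNA library at 250, 500 or 1000 nM protein. Bound RNA was pulled down on glutathione beads and sequenced. R-value is the enrichment of each 6-mer in the bound RNA relative to the input library. Each 6-mer sits inside the random 40-mer context, not as an isolated oligo. Values are replicate 1 only.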
Sequence,RBNS R-value (protein concentration: 250 nM),RBNS R-value (protein concentration: 500 nM),RBNS R-value (protein concentration: 1000 nM)
GAUAUG,2.3,2.32,2.43
GAUUUU,3.71,3.43,3.56
GAUCUA,1.19,1.23,1.27
GAUUAG,2.44,2.41,2.5
GUGGAG,0.967,0.977,0.96
AACCAG,0.915,0.9,0.923
UGAUUC,6.24,5.67,5.91
UAUUUA,0.42,0.445,0.418
UCUGGC,1.18,1.18,1.17
GUCAAC,0.681,0.708,0.688
GUUUGG,0.834,0.866,0.813
AGAUUC,1.47,1.49,1.58
ACACUC,1.07,1.05,1.07
AAUUCA,0.88,0.882,0.917
AAGGCU,0.979,0.991,0.95
AUAAAA,0.85,0.843,0.844
CACACU,0.829,0.834,0.839
ACGAAC,0.96,0.939,0.926
GUAAGU,0.66,0.682,0.638
GGUGAG,0.98,0.993,0.943
UUGAUU,7.23,6.65,6.84
UUGAGA,1.31,1.32,1.31
GAUUCC,2.42,2.37,2.49
CCAAAA,1.14,1.1,1.11
UCCAGG,1,1,1

Sequence,RBNS R-value (protein concentration: 250 nM),RBNS R-value (protein concentration: 500 nM),RBNS R-value (protein concentration: 1000 nM)
GUGAUA,2.97,2.94,3.2
UCGAUG,2.22,2.24,2.37
GAGGCA,1.07,1.06,1.04
GAUUCU,2.89,2.77,2.85
GGGGGA,1.03,1.05,1.01
GUGGCG,0.953,0.954,0.937
UGAUUA,6.31,5.88,6.3
AUUUGC,1.82,1.76,1.77
GUAUGU,0.702,0.701,0.677
UACGGA,0.876,0.89,0.885
CCUAGC,0.86,0.888,0.886
GCGACC,1.08,1.08,1.09
CAUGCA,0.757,0.762,0.774
GAUUUG,4.2,3.81,3.78
UCUGAU,4.51,4.2,4.42
AUUUAU,0.824,0.83,0.836
AGAUGU,1.45,1.47,1.54
CGAUUG,2.25,2.18,2.2
CGAUGA,3.48,3.36,3.47
GGUGAA,1,1.02,0.954
GAAUGU,0.999,1,0.972
AUGAUG,8.6,7.43,7.47
UUGACC,1.42,1.42,1.47
GUUGAC,1.02,1.02,1.01
UAUGCA,0.689,0.714,0.705

Sequence,RBNS R-value (protein concentration: 250 nM),RBNS R-value (protein concentration: 500 nM),RBNS R-value (protein concentration: 1000 nM)
GCUGAC,1.21,1.23,1.23
ACUGAC,1.18,1.16,1.18
UUGAUC,2.63,2.7,2.9
GUGUGA,1.5,1.51,1.48
AUGAAG,1.53,1.51,1.47
UAGAUC,0.818,0.834,0.838
CAUGGC,1.06,1.08,1.1
UCAGAC,0.883,0.894,0.893
CUGAUC,2.39,2.38,2.58
GUUGAG,0.856,0.907,0.877
GCCCUU,0.971,1.02,1.03
AGAUUA,1.09,1.16,1.25
UCUGAC,1.13,1.12,1.13
UUGAAG,1.08,1.11,1.08
AGGCUU,0.943,0.943,0.919
CAUGUG,1.02,1.04,1.03
GGUGAC,1.01,1.04,0.983
GUGAUG,5.06,4.7,4.68
CGAUAC,1.26,1.34,1.39
CUGACA,1.26,1.25,1.26
GAGGAC,1.09,1.06,1.02
UUAGCC,0.885,0.907,0.915
UGCUCA,0.956,0.977,1
AUUGAU,5.75,5.29,5.52
CGGAUG,1.22,1.18,1.18

Sequence,RBNS R-value (protein concentration: 250 nM),RBNS R-value (protein concentration: 500 nM),RBNS R-value (protein concentration: 1000 nM)
CGACAG,1.01,0.998,0.998
GCUGAG,1.21,1.18,1.15
UUGCAC,1.32,1.29,1.31
GCGGGC,1.09,1.09,1.07
CUGAAU,1.09,1.11,1.07
UGUGAC,1.17,1.18,1.16
GGAUUU,1.08,1.1,1.06
CAUUCC,0.948,0.975,0.997
UUUGAA,1.15,1.15,1.13
CAUUAC,0.471,0.51,0.491
CUAUUU,0.653,0.681,0.664
UGAUCG,1.64,1.68,1.74
UAUGUC,0.642,0.672,0.661
CCUGAA,1.23,1.24,1.23
UUGAUA,4.42,4.38,4.81
GGGUUU,0.955,0.992,0.97
AGGAUG,1.22,1.18,1.18
CUGAAC,1.05,1.06,1.05
CUUGAC,1.61,1.59,1.61
GCGAUC,1.09,1.12,1.13
UCUGAA,1.01,1.03,0.99
AUCUAA,0.647,0.67,0.637
